Compounds with a hit are over-represented: about 2.7% of the library has one in this group of screens.
MRP resist rev = MRP-mediated drug resistance reversal; 0.04% of 85,000 active; H69AR cells + 2 uM doxorubicin, CellTiter-Glo, 72 h; differential viability (reversal), % at 10 µM;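 active = viability drop by adding the cancer drug above about 55%, with treated viability meeting a 40% cutoff, limit read from the data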;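 also: larger differential means the compound sensitizes cells more to doxorubicin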
ERa SRC1 inh = ER-alpha (human) coactivator binding inhibition | P03372 | TR-FRET ER-alpha LBD / SRC-1 peptide, estradiol-bound | inhibition, % at 25.6 µM | 1.7% of 86,000 active | AID 629; in the data active = inhibition above about 50%
MRP1 act = MRP-1 activation; H69AR cells + doxorubicin, viability rescue, CellTiter-Glo; viability increase, % at 10 µM; 0.61% of 140,000 active;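 active = viability gain under doxorubicin at or above a set limit, the compound median plus 3 SD, cut at about 4.7% in these data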;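 also: MRP-1 overexpressing cells given doxorubicin 25 µM after compound pretreatment; 18-22 h compound pretreatment then 72 h with doxorubicin before readout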
ERa coact pot = enhances coactivator binding to human estrogen receptor alpha | P03372 | TR-FRET ERalpha-LBD/SRC-Cy5 coactivator binding, 2 h; 100 = basal binding, no effect | coactivator binding (% of control), % at 25.6 µM | 1.3% of 86,000 active | AID 639; in the data active = activity above about 200%;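 also: binding measured in presence of low estradiol as agonist stimulus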
ERb coact inh = blocks coactivator binding to human estrogen receptor beta; TR-FRET ER-beta LBD / SRC1-Cy5 peptide binding; receptor agonist-loaded with 1 µM estradiol; inhibition, % at 25.6 µM; 1.3% of 86,000 active;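 active = compounds whose percent inhibition of the receptor-coactivator binding signal exceeds about 50% in the single-dose screen, limit read from the data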
Target sequence (Q92731 whole entry, looked up, the tested form may be a part): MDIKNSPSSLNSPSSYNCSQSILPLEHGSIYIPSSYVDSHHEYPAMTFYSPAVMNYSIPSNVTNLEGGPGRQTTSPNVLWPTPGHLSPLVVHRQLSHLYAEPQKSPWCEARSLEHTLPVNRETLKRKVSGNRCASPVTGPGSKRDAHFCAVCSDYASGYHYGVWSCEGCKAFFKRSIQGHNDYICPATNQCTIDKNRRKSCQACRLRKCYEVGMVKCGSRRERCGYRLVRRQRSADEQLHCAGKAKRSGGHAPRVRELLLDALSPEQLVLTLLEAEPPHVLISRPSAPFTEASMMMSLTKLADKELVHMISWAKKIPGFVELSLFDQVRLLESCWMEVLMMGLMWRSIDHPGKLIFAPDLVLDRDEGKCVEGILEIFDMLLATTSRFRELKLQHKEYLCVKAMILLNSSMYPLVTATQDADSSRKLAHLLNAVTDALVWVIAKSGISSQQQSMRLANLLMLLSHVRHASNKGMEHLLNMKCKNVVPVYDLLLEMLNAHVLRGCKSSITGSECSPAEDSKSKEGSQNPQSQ
Numbers stand for hits; . = inactive; / = no result shown; [ ] = remark or other dose.

SMILES	MRP resist rev	ERa SRC1 inh	MRP1 act	ERa coact pot	ERb coact inh
COC(=O)c1ccc(CSc2nc3c(cnn3-c3ccc(C)c(C)c3)c(=O)[nH]2)o1	.	79.9	.	.	.
CCCC(=Nc1ccc(N)cc1)C1=C(O)C(C(=O)OC)C(C)(C)CC1=O (centres undefined)	.	.	.	.	66[fluorescence artefact?]
Cc1nc(SCC(=O)Nc2ccc(C)c(F)c2)c2oc3ccccc3c2n1	.	.	.	840[fluorescence artefact?]	.
C=CCn1c(=O)c2ccccc2n2c(SCC(=O)c3ccccc3)nnc12	.	.	.	.	.
O=C(CS(=O)(=O)c1ccccc1)Nc1ccc(Br)cn1	/	/	.	/	/
Cc1ccc(S(=O)(=O)N(C)c2ccc(OCC(=O)OCc3c(C)noc3C)cc2)cc1	.	.	.	.	.
COC(=O)c1[nH]c2c(c1C)C(=O)CCC2	.	.	.	.	.
COc1ccc2c(c1)c1nc3ccccc3nc1n2CCn1c(=O)oc2ccccc21	/	/	.	/	/
c1ccc(-c2noc(-c3ccc4c(c3)OCO4)n2)nc1	.	61.6[fluorescence artefact?]	.	.	56.7
O=C(NCc1ccc2c(c1)OCO2)c1ccccn1	.	.	.	.	.
CN(C)S(=O)(=O)c1cc(NC(=O)COC(=O)C2CSC3(C)CCC(=O)N23)ccc1Cl (centres undefined)	/	/	.	/	/
COc1ccc(OC)c(/C=c2\sc3nc(-c4cccs4)nn3c2=O)c1	.	.	.	.	.
CC1CCN(S(=O)(=O)c2ccc(NC(=O)CN3CCOCC3)cc2)CC1	.	.	.	.	.
Cn1nnnc1SCC(=O)N(C1CCCCC1)C1CCCCC1	.	.	.	.	51[fluorescence artefact?]
CCc1cc(=O)oc2cc(OCC(=O)N3CCc4ccccc43)ccc12	.	.	/	200.3[fluorescence artefact?]	.
Oc1cc(NCc2cccnc2)ccc1-c1nc2ccccc2o1	.	.	5.0	.	.
COc1ccc(Cl)cc1-c1nc(-c2ccc(Br)o2)no1	.	59[fluorescence artefact?]	.	277[fluorescence artefact?]	.
Cn1c(C(=O)NCCCN2CCCC2=O)cc2c(=O)n3ccccc3nc21	.	.	/	.	.
CCn1c(NC(=S)Nc2ccccc2)nc2ccccc21	/	/	.	/	/
Cc1ccc(-c2cc3c(nn2)-c2ccccc2C3=O)cc1	.	63[fluorescence artefact?]	/	.	.
COc1cc(/C=C/C(=O)CC(=O)/C=C/c2ccc(O)c(OC)c2)ccc1O	.	.	.	.	60[fluorescence artefact?]
CC(C)(C)c1ccc(/C=N/OCC(=O)NCc2ccc(F)cc2)cc1	/	/	.	/	/
CCCSc1nc2c(cnn2-c2ccccc2)c(=O)[nH]1	.	.	.	201.1	.
COc1nc2ccc(C)cc2cc1-c1noc(-c2cccnc2)n1	.	.	.	241[fluorescence artefact?]	.
COc1ccccc1NC(C)C(=O)Nc1ccc(C(C)=O)cc1 (centres undefined)	/	/	.	/	/
SMILES	MRP resist rev	ERa SRC1 inh	MRP1 act	ERa coact pot	ERb coact inh
CC(=O)Nc1ccc(S(=O)(=O)NC(C(=O)O)C(C)C)cc1 (centres undefined)	.	.	/	.	66[fluorescence artefact?]
Cc1ccc(/C=C2\SC(=S)N(CCCC(=O)Nc3ccccn3)C2=O)cc1	/	/	6.8	/	/
COc1ccccc1CN(Cc1nc2ccccc2c(=O)[nH]1)S(=O)(=O)c1ccc2ccccc2c1	.	.	.	280	.
C=CCc1c(C)nc(-c2ccccc2)nc1N/N=C(\C)c1ccccc1	/	/	5.5	/	/
O=C(NCc1ccco1)C1(S(=O)(=O)c2ccc(Cl)cc2)CC1	.	.	.	.	58.6
CC1=NN(c2ccc(C)cc2C)C(=O)C1C(c1ccccc1O)C1C(=O)N(c2ccc(C)cc2C)N=C1C (centres undefined)	/	/	5.6	/	/
Nc1c(C(=O)NCc2ccccc2)nnn1Cc1ccc(F)cc1	.	.	.	.	.
O=c1c2cc(N3CCOCC3)ccc2[nH]c(=S)n1CCN1CCCC1	.	.	.	.	.
Cc1ccc2nc3c(cc(C(N)=S)c(=N)n3CCCOC(C)C)c(=O)n2c1	.	.	.	.	.
CCCC(CCC)C(=O)Nc1cccc(C(=O)O)c1	.	.	.	.	.
CC1=NOC(=O)/C1=C\c1ccc(-c2ccc(Cl)cc2Cl)o1	/	/	.	/	/
Nc1c(C(=O)NCc2ccco2)sc2nc3c(cc12)C(=O)CCC3	.	82.4[fluorescence artefact?]	.	.	85.1[fluorescence artefact?]
CCc1nnc(NC(=O)CCC(=O)N2CCN(C3c4ccccc4-c4ccccc43)CC2)s1	/	/	.	/	/
Cc1ccc2c(c1)c1c3n2CCN(C(=O)C2CC2)C3CCC1 (centres undefined)	.	.	.	.	.
CCOC(=O)c1cc([N+](=O)[O-])c([N+](=O)[O-])cc1NC(C)=O	/	/	.	/	/
CC1N=C2c3ccccc3N=C(SCc3cc(=O)n4ccccc4n3)N2C1=O (centres undefined)	.	.	/	.	.
COC(=O)c1c(O)cc(C(C)(C)C)n(-c2ccc(F)cc2)c1=O	/	/	.	/	/
CCOc1cc2c(cc1OCC)C(c1cc(OC)c(O)c(OC)c1)NCC2 (centres undefined)	.	.	/	.	.

Screens: PubChem BioAssay, several laboratories
